Reference: PubChem BioAssay (Tox21)
Several values for one entry are separate records, joined by “and”; a condition that tells them apart may be missing. Equal values may be shown once. Results filed as inconclusive are left out. Entries that show only a call come without a potency. Some compounds were tested as several samples or in several runs, with calls that do not always agree. Activity calls are given as the source filed them. Unless noted, calls follow the shape of the dose curve; as a rule, active = well fitted curve in the direction sought with a large enough effect in the repeat runs; inconclusive = weak or mixed curves; inactive = no such curve, though single readings can be large; an effect the other way counts as inactive or inconclusive.

How the values were obtained:
[1] = qHTS assay to identify small molecule antagonists of the thyroid receptor (TR) signaling pathway - cell viability counter screen (AID 743064); also: nearly all actives have a fitted effect of over 50% in size
How it was run: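 In rat pituitary GH3.TRE-Luc reporter cells co-exposed to compound and 1 nM T3 for 23.5 h, cytotoxicity was assessed with CellTiter-Fluor in the same wells, read by fluorescence.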

[2] = qHTS assay to identify small molecule antagonists of the thyroid receptor (TR) signaling pathway (AID 743065); also: series mostly up to about 70 µM; nearly all actives have a fitted effect of over 55% in size
How it was run: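 Antagonism measured as loss of luciferase signal in GH3 cells stably carrying a TRE-luciferase reporter, co-treated with compound and T3 (1 nM final) for 23.5 h at 37 C. Viability was read in the same well by CellTiter-Fluor.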

[3] = tested on: thyroid hormone receptor (rat, GH3 cells); assay: qHTS assay to identify small molecule agonists of the thyroid receptor (TR) signaling pathway (AID 743066; calls by dose curve)
[4] = qHTS assay to identify small molecule antagonists of the estrogen receptor alpha (ER-alpha) signaling pathway - cell viability counter screen (AID 743074; calls by dose curve;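 also: HEK293 cells carrying ER-alpha-UAS-bla reporter stimulated with 17beta-estradiol; nearly all actives have a fitted effect of over 45% in size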; also: potency is read from the fitted curve at half-maximal effect)
[5] = target: Estrogen receptor (Homo sapiens) (UniProt P03372); assay: qHTS assay to identify small molecule agonists of the estrogen receptor alpha (ER-alpha) signaling pathway (AID 743075; calls by dose curve;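 also: HEK293 GripTite cells with ER-alpha and UAS-driven beta-lactamase reporter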; also: potency is read from the fitted curve at half-maximal effect)
[6] = target: Estrogen receptor (Homo sapiens) (UniProt P03372); assay: qHTS assay to identify small molecule agonists of the estrogen receptor alpha (ER-alpha) signaling pathway using the BG1 cell line (AID 743079); also: nearly all actives have a fitted effect of over 20% in size; also: potency is read from the fitted curve at half-maximal effect
[7] = qHTS assay to identify small molecule antagonists of the estrogen receptor alpha (ER-alpha) signaling pathway using the BG1 cell line - cell viability counter screen (AID 743081);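 also: compound given together with 17beta-estradiol as the ER stimulus; series mostly up to about 70 µM; nearly all actives have a fitted effect of over 45% in size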
Aromatase (Homo sapiens) = Aromatase (Homo sapiens) (UniProt P11511); assay: qHTS assay to identify aromatase inhibitors (AID 743083); also: nearly all actives have a fitted effect of over 55% in size; also: potency is read from the fitted curve at half-maximal effect
[8] = qHTS assay to identify aromatase inhibitors - cell viability counter screen (AID 743084);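 also: cells stimulated with testosterone during compound exposure; nearly all actives have a fitted effect of over 55% in size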
[9] = target: Aryl hydrocarbon receptor (Homo sapiens) (UniProt P35869); assay: qHTS assay to identify small molecule that activate the aryl hydrocarbon receptor (AhR) signaling pathway (AID 743085); also: nearly all actives have a fitted effect of over 15% in size; also: potency is read from the fitted curve at half-maximal effect;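 as to activation: HG2L7.5c1 human HepG2 liver cells with stably integrated DRE-driven firefly reporter; series mostly up to about 70 µM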
How it was run: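 AhR agonist activity is inferred from enhanced light output of a DRE-controlled firefly luciferase reporter in HepG2 cells, measured with ONE-Glo following 24 h treatment at 37C.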

[10] = qHTS assay to identify small molecule that activate the aryl hydrocarbon receptor (AhR) signaling pathway - cell viability counter screen (AID 743086);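 also: HepG2 liver cells carrying the AhR DRE luciferase reporter; series mostly up to about 70 µM; nearly all actives have a fitted effect of over 45% in size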
How it was run: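 Cytotoxicity counter screen: CellTiter-Fluor signal (30 min, 37 C) in 4000 HepG2 cells/well carrying the DRE-luciferase reporter, following 24 h compound exposure at 37 C.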

[11] = qHTS assay to identify small molecule antagonists of the peroxisome proliferator-activated receptor gamma (PPARg) signaling pathway - cell viability counter screen (AID 743194); also: nearly all actives have a fitted effect of over 55% in size
How it was run: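 Viability was measured as CellTiter-Glo luminescence in GeneBLAzer PPARg UAS-bla HEK293H cells. These cells had been exposed 17 h at 37 C to compounds together with rosiglitazone at 50 nM final, with the beta-lactamase readout taken in the same wells.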

[12] = qHTS assay for small molecule agonists of the antioxidant response element (ARE) signaling pathway (AID 743202; active = well fitted activation curve with a large enough effect in the signal ratio in the repeat runs, not every such curve was filed as active; the % refers to the signal ratio; also: potency is read from the fitted curve at half-maximal effect)
How it was run: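 After 16 hours of compound treatment at 37 C, HepG2 cells with a stably integrated ARE-driven beta-lactamase reporter were loaded 2 hours at room temperature with LiveBLAzer B/G FRET substrate and fluorescence intensity measured.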

[13] = qHTS assay for small molecule agonists of the antioxidant response element (ARE) signaling pathway - cell viability counter screen (AID 743203; calls by dose curve; also: nearly all actives have a fitted effect of over 55% in size)
How it was run: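 Luminescence read-out (CellTiter-Glo, 30 min at room temperature) measured cell viability in the same wells as the ARE beta-lactamase reporter. HepG2 ARE-bla cells were treated with compounds for 16 hrs at 37C/5% CO2.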

[14] = qHTS assay for small molecule activators of the heat shock response signaling pathway - cell viability counter screen (AID 743209); also: nearly all actives have a fitted effect of over 50% in size; also: potency is read from the fitted curve at half-maximal effect
How it was run: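 HSE-bla HeLa; 1500 cells/well; overnight 37 C, 5% CO2; compound 5 h 37 C; LiveBLAzer B/G substrate 2.5 h RT; CellTiter-Glo 30 min RT; luminescence.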

[15] = qHTS assay for small molecule activators of the heat shock response signaling pathway (AID 743210; active = well fitted activation curve with a large enough effect in the signal ratio in the repeat runs, with a control signal flat, not every such curve was filed as active; the % refers to the signal ratio; also: series mostly up to about 63 µM)
How it was run: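 Compound exposure lasted 5 h at 37 C in HeLa cells carrying a heat-shock-element-driven beta-lactamase reporter. Read-out: fluorescence intensity after 2.5 h room-temperature loading with LiveBLAzer B/G FRET substrate.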

[16] = qHTS assay to identify small molecule antagonists of the estrogen receptor alpha (ER-alpha) signaling pathway using the BG1 cell line (AID 743080; calls by dose curve;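 also: BG1 cells stimulated with 17beta-estradiol alongside compound; series mostly up to about 70 µM; nearly all actives have a fitted effect of over 25% in size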)
How it was run: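 Luminescence from a 4×ERE-luciferase reporter in BG1-Luc-4E2 cells served as read-out. Cells, pre-cultured 5 days in stripped-serum phenol-red-free medium, were exposed to compound with 17beta-estradiol co-stimulation for 21.5 h at 37 C.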

[17] = target: Peroxisome proliferator-activated receptor gamma (Homo sapiens) (UniProt P37231); assay: qHTS assay to identify small molecule agonists of the peroxisome proliferator-activated receptor gamma (PPARg) signaling pathway (AID 743094; active = well fitted activation curve with a large enough effect in the signal ratio in the repeat runs, not every such curve was filed as active; the % refers to the signal ratio)
How it was run: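 HEK293H PPARg-bla cells, 5 h settle at 37C/5% CO2; compound (DMSO) 17 h, 37C; B/G FRET substrate 1 h RT; fluorescence intensity read-out. qHTS format.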

[18] = target: Peroxisome proliferator-activated receptor gamma (Homo sapiens) (UniProt P37231); assay: qHTS assay to identify small molecule antagonists of the peroxisome proliferator-activated receptor gamma (PPARg) signaling pathway (AID 743191; calls by dose curve; also: series mostly up to about 63 µM; nearly all actives have a fitted effect of over 30% in size)
How it was run: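 Beta-lactamase reporter under UAS control in HEK293H PPARg-bla cells; compound treatment 17 h at 37C. Read-out: fluorescence intensity after 1 h room-temperature incubation with LiveBLAzer B/G FRET substrate.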

Chain of Aryl hydrocarbon receptor (Homo sapiens) (P35869 whole entry, looked up): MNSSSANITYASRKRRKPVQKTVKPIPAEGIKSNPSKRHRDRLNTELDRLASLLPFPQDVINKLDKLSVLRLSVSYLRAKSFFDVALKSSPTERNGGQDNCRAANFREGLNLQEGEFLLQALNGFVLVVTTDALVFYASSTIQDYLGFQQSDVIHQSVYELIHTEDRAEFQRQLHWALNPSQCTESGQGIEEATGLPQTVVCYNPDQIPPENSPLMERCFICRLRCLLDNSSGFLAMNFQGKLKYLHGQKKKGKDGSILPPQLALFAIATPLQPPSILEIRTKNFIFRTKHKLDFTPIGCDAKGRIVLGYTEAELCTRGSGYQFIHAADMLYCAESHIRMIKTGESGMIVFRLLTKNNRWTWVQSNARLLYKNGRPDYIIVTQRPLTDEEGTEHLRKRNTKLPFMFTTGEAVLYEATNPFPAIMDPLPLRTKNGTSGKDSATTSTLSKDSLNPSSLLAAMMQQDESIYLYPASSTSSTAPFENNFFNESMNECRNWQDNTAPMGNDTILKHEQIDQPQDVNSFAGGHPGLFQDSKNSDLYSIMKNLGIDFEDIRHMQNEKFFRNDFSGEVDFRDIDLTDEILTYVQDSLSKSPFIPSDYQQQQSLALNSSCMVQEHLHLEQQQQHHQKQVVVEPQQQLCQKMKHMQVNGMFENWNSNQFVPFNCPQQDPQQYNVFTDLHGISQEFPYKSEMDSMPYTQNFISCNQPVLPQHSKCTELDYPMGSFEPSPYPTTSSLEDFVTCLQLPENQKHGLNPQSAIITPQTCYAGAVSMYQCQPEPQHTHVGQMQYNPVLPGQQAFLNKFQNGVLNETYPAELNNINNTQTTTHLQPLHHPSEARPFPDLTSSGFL
Chain of Aromatase (Homo sapiens) (P11511 whole entry, looked up): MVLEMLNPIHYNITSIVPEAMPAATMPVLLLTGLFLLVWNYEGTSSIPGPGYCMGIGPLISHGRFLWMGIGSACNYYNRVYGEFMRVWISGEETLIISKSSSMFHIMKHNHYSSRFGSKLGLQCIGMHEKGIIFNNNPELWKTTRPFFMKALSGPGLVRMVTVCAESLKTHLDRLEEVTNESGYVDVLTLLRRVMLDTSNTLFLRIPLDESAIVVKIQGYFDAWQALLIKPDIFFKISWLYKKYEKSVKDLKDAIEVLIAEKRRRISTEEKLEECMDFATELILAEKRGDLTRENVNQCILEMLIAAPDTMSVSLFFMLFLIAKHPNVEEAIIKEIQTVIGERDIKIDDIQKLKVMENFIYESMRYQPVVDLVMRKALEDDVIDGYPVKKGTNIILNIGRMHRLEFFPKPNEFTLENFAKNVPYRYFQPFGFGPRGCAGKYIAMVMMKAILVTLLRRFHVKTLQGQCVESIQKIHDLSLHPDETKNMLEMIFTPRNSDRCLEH
Chain of Estrogen receptor (Homo sapiens) (P03372 whole entry, looked up): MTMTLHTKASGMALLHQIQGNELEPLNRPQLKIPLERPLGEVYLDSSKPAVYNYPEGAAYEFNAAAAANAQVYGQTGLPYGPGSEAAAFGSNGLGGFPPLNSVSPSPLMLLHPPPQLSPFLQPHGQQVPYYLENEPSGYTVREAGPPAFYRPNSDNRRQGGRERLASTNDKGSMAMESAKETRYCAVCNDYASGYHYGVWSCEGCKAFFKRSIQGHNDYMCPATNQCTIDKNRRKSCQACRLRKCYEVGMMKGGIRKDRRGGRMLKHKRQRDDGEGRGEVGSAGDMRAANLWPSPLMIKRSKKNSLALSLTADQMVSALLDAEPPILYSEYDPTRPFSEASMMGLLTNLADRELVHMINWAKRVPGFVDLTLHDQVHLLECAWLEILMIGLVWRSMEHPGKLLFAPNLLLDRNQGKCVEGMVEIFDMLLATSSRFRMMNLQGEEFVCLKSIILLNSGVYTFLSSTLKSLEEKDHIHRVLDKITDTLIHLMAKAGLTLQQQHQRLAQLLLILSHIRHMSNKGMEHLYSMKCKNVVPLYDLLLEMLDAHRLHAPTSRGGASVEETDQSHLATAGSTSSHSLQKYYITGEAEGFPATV
Chain of Peroxisome proliferator-activated receptor gamma (Homo sapiens) (P37231 whole entry, looked up): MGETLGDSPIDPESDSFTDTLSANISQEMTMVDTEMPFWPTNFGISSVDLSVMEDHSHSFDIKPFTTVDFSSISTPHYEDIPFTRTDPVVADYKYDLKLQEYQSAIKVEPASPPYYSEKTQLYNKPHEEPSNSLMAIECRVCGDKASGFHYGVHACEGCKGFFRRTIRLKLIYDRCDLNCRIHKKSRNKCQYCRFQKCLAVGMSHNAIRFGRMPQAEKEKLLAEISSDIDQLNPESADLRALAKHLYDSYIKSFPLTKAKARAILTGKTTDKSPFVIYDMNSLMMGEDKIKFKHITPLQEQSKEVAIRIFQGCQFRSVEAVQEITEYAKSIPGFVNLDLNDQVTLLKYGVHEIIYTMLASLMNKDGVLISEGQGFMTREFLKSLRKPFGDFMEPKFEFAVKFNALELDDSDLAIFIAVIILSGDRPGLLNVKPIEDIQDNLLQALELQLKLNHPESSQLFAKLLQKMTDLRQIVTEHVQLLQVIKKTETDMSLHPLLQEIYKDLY

Compound | Potency [1] | Potency [2] | Potency [3] | Potency [4] | Potency [5] | Potency [6] | Potency [7] | Potency (Aromatase (Homo sapiens)) | Potency [8] | Potency [9] | Potency [10] | Potency [11] | Potency [12] | Potency [13] | Potency [14] | outcome [15] | Potency [16] | outcome [17] | Potency [18]
c1ccc2c(c1)ccc1cc3c(ccc4ccccc43)cc12 | inactive | inactive | inactive | inactive | inactive and 19.3 µM [fluorescent] (active) | inactive | inactive | inactive | inactive | 958 nM (active) and 121 nM (active) | inactive | inactive | 538 nM (active) and 959 nM (active) | inactive | inactive | inactive | – | – | –
C1COCCN1 | inactive | inactive | inactive | inactive | inactive | inactive | inactive | inactive | inactive | inactive | – | inactive | inactive | inactive | inactive | inactive | inactive | – | –
COc1ccc(C(=O)c2ccccc2O)c(O)c1 | inactive | inactive | inactive | inactive | – | – | inactive | inactive | inactive | inactive | inactive | inactive | inactive | inactive | inactive | inactive | – | inactive | –
C=C[C@@]1(C)CC(=O)[C@]2(O)[C@@]3(C)[C@@H](O)CCC(C)(C)[C@@H]3[C@H](O)[C@H](OC(C)=O)[C@@]2(C)O1 | inactive | inactive | inactive | inactive | inactive | – | – | 1.19 µM (active) and 969 nM (active) | inactive | inactive | – | inactive | inactive | inactive | 24.5 µM (active) and inactive | inactive | – | inactive | –
CN1CCOCC1 | inactive | inactive | inactive | inactive | – | – | inactive | inactive | inactive | inactive | inactive | – | inactive | inactive | inactive | inactive | – | – | –
CCCCCC=O | inactive | inactive | inactive | inactive | inactive | inactive | inactive | – | – | inactive | – | inactive | inactive | inactive | inactive | inactive | inactive | inactive | –
CCCOCCO | inactive | inactive | inactive | inactive | – | – | inactive | inactive | inactive | inactive | inactive | inactive | inactive | inactive | inactive | inactive | – | inactive | –
Cc1ccc2c(c1)C(=O)OC2=O | inactive | inactive | inactive | inactive | – | – | inactive | inactive | inactive | inactive | inactive | inactive | inactive | inactive | inactive | inactive | – | inactive | –
COc1ccc2nc(N)sc2c1 | inactive | inactive | inactive | inactive | inactive | 30.6 µM (active) and 54.5 µM (active) | inactive | inactive | inactive | 48.6 µM (active) and 27.3 µM (active) | inactive | inactive | inactive | inactive | inactive | – | – | inactive | inactive
CCCCCCCCCCC(CO)CCCCCCCC (stereo not given) | inactive | inactive | inactive | inactive | – | – | inactive | inactive | inactive | inactive | inactive | inactive | inactive | inactive | inactive | inactive | – | inactive | –
O=C(O)CCCCCCCCCCCC(=O)O | inactive | inactive | inactive | inactive and 4.36 µM (active) | – | – | inactive | inactive | inactive | inactive | – | inactive | inactive | inactive | inactive | inactive | – | inactive | –
CCO[Si](CCCNC(N)=O)(OCC)OCC | inactive | inactive | inactive | inactive | inactive | inactive | inactive | inactive | inactive | inactive | – | inactive | inactive | inactive | inactive | inactive | inactive | inactive | –
Oc1c(Cl)ccc(Cl)c1Cl | inactive | inactive | inactive | inactive | inactive | inactive | inactive | inactive | inactive | inactive | – | inactive | – | inactive | inactive | inactive | inactive | inactive | –
CC(=O)[C@@]1(O)CC[C@H]2[C@@H]3C[C@H](C)C4=CC(=O)C=C[C@]4(C)[C@@]3(F)[C@@H](O)C[C@@]21C | inactive | inactive | inactive | inactive | inactive | inactive | inactive | inactive | inactive | inactive | – | inactive | inactive | inactive | inactive | inactive | – | inactive | inactive
